From PubChem BioAssay AID778 (Sanford-Burnham Center for Chemical Genomics, 2007)
In all, about 96,000 compounds went through this assay and about 20,000 (21%) were called active.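 The calls were made as follows: active = CYP2C19 inhibition above a set limit at 5 µM in the primary screen (cut at about 50% in these data); inactive = the rest.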 A selection follows.

What follows are compounds tested against Cytochrome P450 2C19 (Homo sapiens) (UniProt P33261) (assay: blockers of cytochrome P450 2C19 activity – biochemical, luminescence, ADME assay, primary screen (AID 778;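 also: plate controls were negative control wells for no effect and 2.5 mM tranylcypromine positive control for full effect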)). Conditions: CYP2C19 Supersomes, luciferin-H EGE luminescence, 30 min; at 5 µM; active compounds read high.
Chain of Cytochrome P450 2C19 (Homo sapiens) (P33261 whole entry, looked up): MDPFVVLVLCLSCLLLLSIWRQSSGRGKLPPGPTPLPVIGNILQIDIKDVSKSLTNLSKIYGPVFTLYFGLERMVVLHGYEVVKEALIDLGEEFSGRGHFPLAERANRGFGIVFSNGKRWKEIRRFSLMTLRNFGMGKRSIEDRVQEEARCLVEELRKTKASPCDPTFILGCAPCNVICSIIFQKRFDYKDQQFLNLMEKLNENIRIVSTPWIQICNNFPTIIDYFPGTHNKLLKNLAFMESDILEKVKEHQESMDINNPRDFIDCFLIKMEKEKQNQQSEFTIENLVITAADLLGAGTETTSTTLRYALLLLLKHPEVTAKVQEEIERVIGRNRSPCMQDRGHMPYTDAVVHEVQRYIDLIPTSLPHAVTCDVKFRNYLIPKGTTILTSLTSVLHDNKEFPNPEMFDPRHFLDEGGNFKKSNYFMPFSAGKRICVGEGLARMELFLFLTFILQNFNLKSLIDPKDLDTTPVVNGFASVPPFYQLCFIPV

inhibition, inactive:
N#C/C(=C(\O)CCl)c1nnc2n1CCCCC2 3.5%
CCCNS(=O)(=O)c1ccc2c(c1)CCCN2C(C)=O 0.6%
CCCc1nnc(NC(=O)c2cc(OC)cc(OC)c2)s1 32.5%
CCCc1nc(SCC(=O)Nc2ccccc2OC)c2c(=O)n(C)c(=O)n(C)c2n1 41%
COc1ccc(-c2nnco2)cc1OC 11.8%
CCOC(=O)c1c(NC(=O)CCCN2CCOCC2)sc2c1CC(C)(C)OC2 9.3%
COc1ccc2oc(=O)c(C(=O)N3CCN(c4ccccc4F)CC3)cc2c1 9.7%
CNC(=O)Nc1cc(C(C)(C)C)no1 32.3%
CNC(=O)c1nnc(Cc2ccc(Cl)cc2)o1 45.2%
CCn1c(=N)n(CC(=O)c2cccc(OC)c2)c2ccccc21 -12.1%
c1ccc(CCN2CN=C(Nc3nc4ccccc4o3)NC2)cc1 29.5%
CCCCN=C1N/C(=C\c2ccco2)C(=O)N1c1ccccc1 0.7%
CCOc1cc(NC(=O)c2ccco2)c(OCC)cc1NC(=O)COc1ccccc1 24.6%
CCn1c(SCC(=O)Nc2ccc(S(=O)(=O)Nc3onc(C)c3C)cc2)nnc1-c1ccccc1 16.5%
O=C1COc2ccc(NC(=O)N3CCN(c4ccc(F)cc4)CC3)cc2N1 8%
Cc1cc(C)c2c(c1)cc(C)c1nnc(SCC(=O)Nc3cc(C)on3)n12 12.6%
O=C(Cc1ccc(F)cc1)NC1CCCC1 43.4%
COc1ccc(Cl)cc1C(=O)NCC#N -3.6%
COc1cccc(C2/C(=C(/O)c3ccc(F)cc3)C(=O)C(=O)N2CCN(C)C)c1 (stereo not given) 5.9%
NC(=O)C1CC=CCC1C(=O)OCC(Cl)=C(Cl)Cl (stereo not given) 22%
CCOC(=O)c1ccc(N2C(=O)CC(N(C)Cc3ccccc3)C2=O)cc1 (stereo not given) -4%
COc1ccccc1N1CCN(C(=O)CN(Cc2ccc(Cl)cc2)S(C)(=O)=O)CC1 34%
CC1CC(C)CN(S(=O)(=O)c2cccc(C(=O)N3C(=O)c4cccc(N)c4C3=O)c2)C1 (stereo not given) 5.9%
NS(=O)(=O)c1cccnc1Nc1cccc(Cl)c1 40.5%
Cc1cccc(N2C(=O)c3cccnc3C2=O)c1 10.5%
CCCNC(=O)C1CC(=O)N(c2ccc(OCC(=O)Nc3cccc(C)c3C)cc2)C1 (stereo not given) -17.2%
Cn1nnc(NC(=O)CSc2ncn[nH]2)n1 -2%
CCOC(=O)c1c(CN2CCOCC2)n(-c2ccccc2)c2ccc(O)cc12 31.8%
O=C(NCc1ccco1)C1(c2ccc(Cl)cc2)CCCC1 39.8%
N#CCCN1CCN(S(=O)(=O)c2ccc(S(=O)(=O)N3CCCC3)cc2)CC1 -7.1%
CCOC(=O)C1CCN(C(=O)CSc2cc(=O)n(C)c3ccccc23)CC1 2.4%
CCCOc1ccccc1C(=O)NCCCC(=O)O 9.9%
Cc1ccc(NC(=O)CSc2nnc(-c3cnccn3)n2Cc2ccco2)cc1C 5.5%
C=C(C)Cn1c(N2CCCC2)nc2c1c(=O)[nH]c(=O)n2C -8.1%
CCC(CC)c1nnc(NS(=O)(=O)Cc2ccccc2)s1 -10.5%
CCCNC(=O)c1ccccc1NC(=O)CSCc1ccc(OC)cc1 45.7%
COc1ccc(OC)c2c(N)c(C#N)c(C(F)(F)C(F)(F)F)nc12 -11.1%
CCCCC(CC)C(=O)Nc1ccc(Cl)cn1 (stereo not given) 7.2%
CCOCCCN1C(=O)CN(C2CCCCC2)C(=O)C1c1ccc(OCC)c(OC)c1 (stereo not given) 0.6%
O=c1c2ccccc2oc2nc3n(c(=O)c12)CCCS3 0.7%
Cc1ccc(C(c2sc3nc(C)nn3c2O)N2CCN(c3ccccc3)CC2)cc1 (stereo not given) 33.7%
Cc1cc(C)c2c(-n3cccc3)c(NC(=O)OCc3ccccc3)sc2n1 4.8%
CCOC(=O)c1sc(NC(=O)CSc2nnc(-c3ccco3)o2)c(C(=O)OCC)c1C 25.2%
CCCc1cc(=O)n2[nH]c(SCc3ccccc3)nc2n1 1.2%
COc1ccc(OCCCON2C(=O)c3ccccc3C2=O)cc1 26.4%
Cc1onc(-c2c(Cl)cccc2Cl)c1C(=O)c1c[nH]c(C(=O)NC2CC2)c1 0.9%
CC1CCc2c(sc(NC(=O)c3ccc(Cn4cc(Br)cn4)o3)c2C(N)=O)C1 (stereo not given) 28.9%
Cc1ccc(CS(=O)(=O)CCC(=O)NC2CC2)cc1 9.7%
Cc1ccn2cc(C(=O)NC3CCN(Cc4ccccc4)CC3)nc2c1 11.4%
Cc1cc(C)nc(N2C(=O)CC(Cc3ccccc3)C2=O)n1 (stereo not given) 15.5%
CC(=O)Oc1cccc(N2C(=O)CC(Nc3ccc(N4CCOCC4)cc3)C2=O)c1 (stereo not given) 18.5%
CCN(CC)C(=O)CSc1nc2ccccc2n1CC(=O)N1CCN(c2ccccc2OC)CC1 27%
N#Cc1ccccc1-n1c(N)c(C(=O)N2CCCC2)sc1=S 17.2%
COc1ccc(C2=NOC3(CC(=O)N(c4ccc(C)cc4)C3=O)C2)cc1 (stereo not given) -13.3%
N#Cc1c2c(c(N3CCN(CCO)CC3)n3c1nc1ccccc13)CCCC2 34.5%
COCC(C)NC(=O)c1ccc(-n2nc(C(F)(F)F)cc2-c2cccs2)cc1 (stereo not given) 12.4%
O=C(C1CCN(S(=O)(=O)c2cnc[nH]2)CC1)N1CCN(Cc2ccc3c(c2)OCO3)CC1 11.6%
COc1ccc(-n2nnc3c(=O)n(CC(=O)OCc4ccccc4)cnc32)cc1 3.9%
Cc1ccc(CNC(=O)c2ccccc2CCc2ccccc2)cc1 13.9%
O=C(NC1CCC(O)CC1)c1ccc(S(=O)(=O)NCc2ccco2)cc1 (stereo not given) -9%
O=C(COC(=O)CCc1c[nH]c(=O)[nH]1)Nc1ccccc1Cl -10%
COc1ccc2[nH]c(=O)c(CNc3ccc(C)c(C)c3)cc2c1 24%
CCCOc1ccccc1-c1nc(SCCC(=O)O)n[nH]1 -4.6%
CCOc1cc2c(cc1OCC)C(C(=O)O)C(c1ccc(OC)c(O)c1)N(C)C2=O (stereo not given) -11.4%
O=C(CC1CCCCC1)Nc1c2c(nn1-c1ccc(F)cc1)CS(=O)(=O)C2 5%
CCN1CCN(C(=O)c2ccccc2N(C)S(=O)(=O)c2ccc(C)cc2)CC1 -7.6%
COC(=O)Nc1sc2nc(C)cc(C)c2c1-n1cccc1 19.5%
COC(=O)C(NC(=O)c1ccc(OC)cc1)(Nc1ncc(S(=O)(=O)c2ccc([N+](=O)[O-])cc2)s1)C(F)(F)F (stereo not given) 33.8%
CCS(=O)(=O)N1CCC(C(=O)N2CCN(c3ccccc3)CC2)CC1 -1%
CC(C)C(=O)Nc1nnc(Sc2ccc(N(C)C)cc2)s1 47.8%
CCOC(=O)c1cc2occc2n1CC(=O)N1CCN(C(=O)c2ccco2)CC1 -4%
COc1ccc(C(=O)Nc2ccc(F)cc2F)cc1 12.1%
O=C1c2ccccc2C(=O)N1CC1c2ccccc2CCN1S(=O)(=O)c1ccccc1 (stereo not given) 36.9%
O=C(c1ccco1)N1CCN=C1SCc1cccc(Cl)c1 20.6%
COc1ccc(CNc2ccc3c(c2)CCC3)cc1OC 49.8%
O=C(O)CSCc1ccc(C(=O)O)o1 -3%
O=C(c1ccc(=O)[nH]c1)N(Cc1ccco1)C1(C(=O)NC2CCCCC2)CCCCC1 -4.2%
C/C(=C(\C#N)C(=O)NCCCN1CCOCC1)N(C)C -11.3%
CC(=O)Nc1ccc(S(=O)(=O)Nc2cccc(NC(=O)C(C)(C)C)c2)cc1 32.2%
CN(C)c1ccc(NC(=S)N(CCc2ccccc2)C2CC(=O)N(c3c(Cl)cccc3Cl)C2=O)cc1 (stereo not given) 13.4%
O=C(c1cc2c(s1)CCC2)N1CCN(c2ccccc2)CC1 48.8%

inhibition, active:
O=S(=O)(Nc1ccc2nc(-c3ccco3)[nH]c2c1)c1ccccc1 92.4%
CC1=NN(c2cccc(Cl)c2)C(=O)C12CC(C)=C(C)CS2 (stereo not given) 90%
CCSc1ccccc1C(=O)NCc1ccc(OC)cc1 96.2%
c1ccc2cc3[nH]c(CN4CCCCC4)nc3cc2c1 82.7%
CC12c3ccccc3C(c3ccccc31)C1C(=O)N(Cc3cccnc3)C(=O)C12 (stereo not given) 81.2%
Cc1ccc(NC(=S)NC2CCCC2)cc1 54.5%
C[C@H](NC(=O)OC(C)(C)C)c1nnc(SCC(=O)Nc2ccc(Br)cc2)o1 62.5%
CS(=O)(=O)Nc1cccc(C2=NN(S(=O)(=O)c3ccccc3)C(c3cccs3)C2)c1 (stereo not given) 72.2%
COc1ccccc1NC(=O)CSc1nnc(Cc2cccn2C)n1-c1ccc(F)cc1 66.3%
CC(C)(CSc1nncn1/N=C/c1ccco1)NS(=O)(=O)c1ccc(Cl)cc1 53.3%
CC(=O)Nc1ccc(NS(=O)(=O)c2cc(C)sc2C)cc1 93.5%
CC(=O)Nc1ccc(S(=O)(=O)N2CCN(CCCOc3cc(C)ccc3C)CC2)cc1 84.1%
C=CCN(C(=O)Cn1ncc2c1-c1cc(C)ccc1OC2)c1ccccc1 63.4%
COC(=O)C(C(=O)Nc1cccc(C)n1)C1CCCCCC1 (stereo not given) 80.7%
COc1ccc(NCc2nnc(SCc3ccccc3)n2-c2ccc(OC)cc2)cc1 85.8%
CCOC(=O)c1sc2nc(CSCC(=O)OCc3ccc(C(=O)OC)o3)[nH]c(=O)c2c1C 52.7%
Cc1nn(-c2ccccn2)c2c1C(c1ccncc1)C1=C(CC(C)(C)CC1=O)N2 (stereo not given) 98.7%
c1ccc(Nc2nc(N3CCOCC3)c3ccccc3n2)cc1 55.6%
Cc1nnc(OCC(=O)NCCC2=CCCCC2)c2ccccc12 55.2%
